The panel holds about 83,000 compounds, 20% with a hit somewhere; the sample as a whole holds those more often.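 A percent growth of 40 corresponds to 60% growth inhibition; 0 means no net growth; -100 means all cells died. Active threshold: below 10.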 Activity calls are given as the source filed them.
Each compound was assayed on MDA-MB-468 breast (assay: NCI-60 one-dose screen, 48 h (100 = growth as untreated, 0 = no growth, -100 = all killed)). Conditions: 10 µM unless noted.
With `O=C1/C(=C\c2ccccn2)c2ccccc2N1c1c(Cl)cccc1Cl` the growth was -17.2% (active).
`CCCCCCCCCCCCCC(=O)C(C)N` (centres undefined) was tested, and the growth was 33.3% (inactive).
In the case of `CC(c1cc(Cl)ccc1O)c1cc(Cl)ccc1O`, the growth is reported as 6.87% (active).
For `COc1ccc(N=c2nc3sc4cc(Cl)ccc4n3c(N)c2C#N)cc1`, the growth was -7.79% (active).
With `Cc1ccccc1OC(=O)c1cccc(Cl)c1` the growth was 107% (inactive).
In the case of `O=C(O)/C=C/c1ccc2c(c1)CCC2`, the growth is reported as 104% (inactive).
`O=C1/C(=C/c2c[nH]c(=O)[nH]c2=O)SC(=S)N1Cc1ccccc1` was tested, and the growth was 109% (inactive).
With `C=CCn1c(-c2ccc(-c3nc4ccc(C)cc4[nH]3)cc2)n[nH]c1=S` the growth was 95.6% (inactive).
`Cc1ccc(/C=C2/C(=O)Nc3cc(Cl)c(-c4csc(N)n4)cc32)cc1` was tested, and the growth was 15.2% (inactive).
With `COc1ccc(C2CC(c3ccc4ccccc4c3)=NN2c2nc(O)c(C3=c4cc(Cl)ccc4=NC3=O)s2)cc1` (centres undefined) the growth was -73.9% (active).
With `Cc1ccc(Cc2cnc(NC(=O)c3ccc4noc(-c5ccccc5)c4c3)s2)cc1` the growth was 91% (inactive).
For `CC1(C)C2CC1C1(/C=N/NC(N)=S)C(C2)C(C#N)(C#N)C1(C#N)C#N` (centres undefined), the growth was 76.6% (inactive).
With `O=c1oc2ccc(-c3ccc(F)cc3F)cc2c(=O)n1-c1ccc(F)c(F)c1` the growth was -10.8% (active).
`N#C/C(=C\c1ccc(-c2ccc(Cl)c(Cl)c2)o1)c1nc(-c2ccco2)cs1` was tested, and the growth was -38.2% (active).
`O=S(=O)(NCCNc1nccc(-c2c(-c3ccc(F)c(O)c3)nc3sccn23)n1)c1ccc(O)cc1` was tested, and the growth was 31.4% (inactive).
For `CC/C=C\C[C@H](O)C/C=C1/C(=O)C=C[C@@H]1C/C=C\CCCCO`, the growth was 16.5% (inactive).
With `COc1ccc(C2=NN(C(C)=O)C(c3cn(-c4ccccc4)nc3-c3ccc(Cl)cc3)C2)cc1` (centres undefined) the growth was -1.41% (active).
In the case of `CNCCNc1nc2ccccc2c2c(=O)c3cc(F)ccc3sc12`, the growth is reported as 51.6% (inactive).
In the case of `COc1ccc2nc(C)cc(Nc3ccc(Cl)cc3)c2c1`, the growth is reported as 87.2% (inactive).
With `C=CCN=c1sc(-c2ccc3ccccc3c2)cn1NC(=O)c1cc2ccc1CCc1ccc(cc1)CC2` the growth was 39.1% (inactive).
With `O=C(NC1CCN(Cc2ccccc2)CC1)c1cc2nc(-c3ccc(Cl)s3)cc(C(F)(F)F)n2n1` the growth was -66.2% (active).
With `CCOc1cccc(/C(N)=N/C(N)=N/c2nc3ccccc3s2)c1` the growth was 85.6% (inactive).
In the case of `COc1ccc(-c2ccc(-c3ccc(C(=N)N)cn3)s2)cc1OC`, the growth is reported as 92.6% (inactive).
For `O=C(N/N=C/c1ccc(O)c(O)c1)c1sc2ccccc2c1Cl`, the growth was 88.8% (inactive).
In the case of `O=C(Nc1ccc(Nc2ccncc2)cc1)c1ccc(Nc2ccnc3ccc([N+](=O)[O-])cc23)cc1`, the growth is reported as 83.4% (inactive).
For `CC1=C(C(=O)Nc2ccccc2)C(c2ccc3c(c2)OCO3)NC(=S)N1` (centres undefined), the growth was 108% (inactive).
For `Cc1nn(-c2ccccc2)c(Cl)c1C(CC(=O)c1ccc(Cl)cc1)CC(=O)c1ccc(Cl)cc1`, the growth was 87.7% (inactive).
In the case of `Oc1[nH]c2ccccc2c1/C=c1/cc2c(c(-c3ccc(C(F)(F)F)cc3)n1)=Nc1ccccc1-2`, the growth is reported as 21.6% (inactive).
In the case of `O=C1OC2C(I)C3CC2C1C3c1ccccc1` (centres undefined), the growth is reported as 91.5% (inactive).
In the case of `O=C(Nc1ccc(Cl)cc1)Nc1ccc(Nc2nncc3ccccc23)cc1`, the growth is reported as 0.165% (active).
With `CCOC(=O)C1CN(Cc2ccccc2)C(=O)C1=O` (centres undefined) the growth was 106% (inactive).
In the case of `CCCCOC(=O)OCc1cc(=O)c(O)co1`, the growth is reported as 97.5% (inactive).
For `O=C1CNCCN1`, the growth was 106% (inactive).
`C/C(=C(/c1ccc(Cl)cc1)c1ccc(OCCCN(C)C)cc1)c1ccc(Cl)cc1` was tested, and the growth was 89.4% (inactive).
With `COc1ccc(-c2nc(N/N=C/c3cccc(O)c3)nc(N3CCOCC3)c2C#N)cc1` the growth was 87.1% (inactive).
With `COc1ccc(/C=C/c2c(C(=O)/C=C/c3cccs3)c(C)nc3ccccc23)cc1` the growth was 66.9% (inactive).
`Oc1ccc(Nc2nccc(-c3ccc4ccccc4c3)n2)cc1` was tested, and the growth was 20.7% (inactive).
In the case of `Cc1ccc2oc(=O)cc(C3c4ccc([nH]4)C(c4cc(=O)oc5ccc(C)cc45)c4ccc([nH]4)C(c4cc(=O)oc5ccc(C)cc45)c4ccc([nH]4)C(c4cc(=O)oc5ccc(C)cc45)c4ccc3[nH]4)c2c1` (centres undefined), the growth is reported as -28.6% (active).
In the case of `c1cncc(-c2nc3ccccc3[nH]2)c1`, the growth is reported as 102% (inactive).

Source: PubChem BioAssay (NCI)
